These results are taken from PubChem BioAssay (NCI).

This is part of a sample that, as a whole, favours compounds with a hit. Of some 83,000 tested, about 20% had one in any assay.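 Note: values are percent growth. 100 is the growth of untreated cells, values between 100 and 0 indicate rising inhibition; between -100 and 0 indicates cell death.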 Values without a mark were called inactive. Activity calls are given as the source filed them. The calls were made as follows: active = growth percent below 10; inactive = the rest.

Holding throughout (experiment): NCI-60 one-dose screen, 48 h (100 = growth as untreated, 0 = no growth, -100 = all killed)
Holding throughout (conditions): 10 µM unless noted

The test system of test [1] is NCI-H23 lung.
The subject of test [2] is NCI-H226 lung.
For test [3], the system named is NCI-H322M lung.
Test [4] relates to HOP-62 NSCLC.
The subject of test [5] is NCI-H460 lung.
Test [6] has as its system HOP-92 NSCLC.
Test [7] concerns A549/ATCC NSCLC.
Test [8] concerns 786-0 renal.
In test [9] the test system is COLO 205 colon.
Test [10] concerns DU-145 prostate.
Test [11] relates to K-562 leukemia.
The test system of test [12] is MDA-MB-231 breast.
In test [13] the test system is RXF 393 renal.
Test [14] deals with SF-268 CNS.
The subject of test [15] is SF-295 CNS.
In test [16] the test system is SF-539 CNS.
Test [17] has as its system UACC-257 melanoma.
Test [18] concerns M14 melanoma.
Test [19] deals with MALME-3M melanoma.

As to `Nc1ccc2c(c1Br)Cc1ccccc1-2`, the growth in test [1] was 92%; in [2], 104%; in test [3], 114%; in [4], 97.8%; in test [5], 102%; in test [6], 76%. Also, the growth in test [7] is 86%; in test [8], 107%; in [9], 99.2%; in test [10], 106%; in test [11], 95.2%; in [12] it was 74.7%. The growth was 111% in [13]; 86.7% in test [14]; 92.1% in test [15]; 79.4% in test [16]; 114% in test [17]; 105% in test [18].
With `Nc1ccccc1-c1ccn[nH]1`, the growth was 110% in test [1]; 86.8% in [2]; 93.8% in test [3]; 87.4% in test [4]; 104% in test [5]; 91.4% in test [6]. Also, the growth in test [7] is 89.6%; in test [8], 98.9%; in test [9], 86.6%; in [10], 101%; in test [11], 78.5%; in [12], 101%. For the same compound, the growth in test [13] is 111%; in test [14] it was 88.8%; in [15], 101%; in [16], 97.9%; in [17] it was 103%; in [18], 94.2%.
In the case of `O=C(CC1Sc2ccccc2NC1=O)NNc1cccc(Cl)c1Cl` (stereo not drawn), the growth in test [1] is 77%; in test [2] it was 73.9%; in test [3] it was 73.5%; in test [4] it was 84.6%; in test [5], 66.2%; in test [6], 24.4%. The growth in test [7] is 92.3%; in test [8] it was 95.3%; in test [10], 108%; in [11], 89.1%; in test [19], 54.6%; in test [12], 83.5%. The growth in [13] is 97.6%; in test [14], 91.4%; in test [15], 92.4%; in [16], 67.3%; in test [17] it was 99.1%; in [18] it was 112%.
Turning to `Nc1ccc2c(c1)C(=O)c1cc(Cl)c(Cl)cc1-2`, the growth in test [1] is 88.8%; in test [2], 83.1%; in [3], 117%; in test [4] it was 94.2%; in test [5], 105%; in [6] it was 72.2%. Further, the growth in [7] is 90.7%; in test [8] it was 91.4%; in [9] it was 83.5%; in test [10], 100%; in test [11], 87.5%; in test [12] it was 79.1%. Moreover, the growth is 104% in test [13]; 93.4% in test [14]; 105% in test [15]; 87.4% in [16]; 107% in test [17]; 104% in [18].
Consider `COc1ccc(-c2c3c(N)nc(-c4ccncc4)nc3nc3c2c(C)nn3-c2ccccc2)cc1`, for which the growth in test [1] is 59.9%; in test [2], 74%; in [3], 74.3%; in test [4], 62.6%; in [5], 23.4%; in test [6] it was 51.4%. Moreover, the growth in test [7] was 30.8%; in test [8], 72.6%; in test [9], 38.6%; in test [10], 82%; in [19], 76%; in test [12], 67.6%. Also, the growth in [13] was 69.4%; in test [14], 54%; in [15] it was 58.7%; in test [16], -40% (active); in [18], 69.1%.
Turning to `CCCCCCCCN(CCO)CCCCCCCC`, the growth in test [1] is 103%; in test [2] it was 92.8%; in [3], 96.1%; in test [4], 103%; in [5], 106%; in [6], 97%. Besides, the growth is 99.7% in test [7]; 101% in test [8]; 107% in [9]; 112% in test [10]; 104% in test [11]; 117% in test [12]. Besides, the growth is 93.2% in [13]; 107% in test [14]; 94.4% in test [16]; 94.3% in test [17]; 101% in test [18].
Regarding `Cc1ccc(-c2c3c(N)c4c(nc3nc3c2c(C)nn3-c2ccccc2)CCC4)cc1`, the growth in test [1] was 66.8%; in test [2] it was 92.6%; in test [3], 89.1%; in test [4], 95.7%; in test [5], 5% (active); in test [6], 77.9%. Also, the growth in [7] was 32.9%; in test [8] it was 28%; in test [9] it was -74.4% (active); in [10], 106%; in [19], 91.5%; in [12] it was 37.4%. In addition, the growth in test [14] was 108%; in test [15] it was 98.5%; in test [16], 72.7%; in [18], 88%.
Turning to `CC(=O)Nc1cc2c3c(cccc3c1)-c1ccccc1-2`, the growth in test [1] is 89.1%; in test [2], 37.4%; in [3], 79.9%; in [4] it was 103%; in test [5], 64.4%; in test [6], 78.9%. In addition, the growth in [7] is 34%; in [8] it was 50.4%; in test [9], 107%; in [10], 97.7%; in test [11] it was 71.9%; in test [12], 67.5%. Moreover, the growth in [13] was 92.4%; in test [14] it was 39%; in test [15] it was 92.9%; in test [16] it was 39.7%; in [17] it was 88.8%; in [18] it was 99.6%.
For the compound `CCOC(=O)c1sc(NC(=O)COc2cccc(/C=C3\Cc4ccc(Cl)cc4C3=O)c2)nc1C`, the growth in test [1] was 93.1%; in test [2], 95.4%; in [3], 130%; in [4], 107%; in test [5] it was 103%; in test [6], 96.7%. Moreover, the growth in [7] is 107%; in [8] it was 99.5%; in test [10], 117%; in test [11], 89.9%; in [19], 138%; in test [12], 81.1%. In addition, the growth in test [13] is 131%; in [14] it was 116%; in [15] it was 125%; in test [16], 107%; in [17], 110%; in test [18], 110%.
